In all, about 220,000 compounds went through this assay and about 830 (0.38%) were called active. What follows is part of a selection rich in actives, with near analogues and random picks from the rest. Unmarked numbers belong to inactive results. No rule for the calls is given here.

The results in this text go back to PubChem BioAssay AID1441 (NMMLSC, 2008).

The target of this assay is Regulator of G-protein signaling 16 (Homo sapiens) + Guanine nucleotide-binding protein G(o) subunit alpha (Homo sapiens) (UniProt O15492+P09471). Briefly: modulators of RGS16 binding to Galphao, primary screen, biochemical, human proteins, multiplexed bead flow cytometry (AID 1441).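 Also: Galphao activated by GDP with aluminum fluoride before binding.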 Particulars: bead-based flow cytometry RGS16-Galphao binding, fluorescence; at 10 µM; actives lie on both sides.
Chain of Regulator of G-protein signaling 16 (Homo sapiens) + Guanine nucleotide-binding protein G(o) subunit alpha (Homo sapiens) (O15492 whole entry, looked up): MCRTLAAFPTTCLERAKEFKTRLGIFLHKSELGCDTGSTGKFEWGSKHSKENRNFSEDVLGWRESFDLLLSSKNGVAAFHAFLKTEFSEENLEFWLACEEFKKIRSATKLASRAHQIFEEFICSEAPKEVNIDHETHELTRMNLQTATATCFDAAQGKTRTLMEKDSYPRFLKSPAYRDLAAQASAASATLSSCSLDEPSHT
Chain of Regulator of G-protein signaling 16 (Homo sapiens) + Guanine nucleotide-binding protein G(o) subunit alpha (Homo sapiens) (P09471 whole entry, looked up): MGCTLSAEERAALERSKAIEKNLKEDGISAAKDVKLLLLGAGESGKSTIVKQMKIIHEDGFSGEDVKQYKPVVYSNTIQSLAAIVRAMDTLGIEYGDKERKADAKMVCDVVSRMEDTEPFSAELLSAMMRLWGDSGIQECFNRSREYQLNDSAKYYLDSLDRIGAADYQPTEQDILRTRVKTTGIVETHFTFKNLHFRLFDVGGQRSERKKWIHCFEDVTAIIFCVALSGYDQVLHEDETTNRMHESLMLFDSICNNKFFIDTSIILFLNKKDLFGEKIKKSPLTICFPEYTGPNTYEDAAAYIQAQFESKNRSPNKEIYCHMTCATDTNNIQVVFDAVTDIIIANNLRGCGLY
With `Cn1nc(C(C)(C)C)c([N+](=O)[O-])c1C(N)=O`, the binding response (% of control) was 98.6%.
Next, `CN1CCN(c2ccc(CNS(=O)(=O)c3cccc(F)c3)cc2)CC1`: 104%.
Next, `COc1ccc(CC(=O)Nc2ccc(C(=O)NC(C)(C)C)cc2)cc1`: 99.7%.
The result for `CC(=O)Nc1ccc(OCCC[n+]2cccc(C(=O)[O-])c2)cc1` reads 97.8%.
As for `COc1ccc(NC(=O)Cn2c(=O)n(Cc3ccco3)c(=O)c3ccccc32)cc1`, the binding response (% of control) is 101%.
Regarding `N/C(=N\OC(=O)CCc1ccccc1)c1cccnc1`, the binding response (% of control) is 105%.
`COc1ccc(-c2ccc(CNCCCN3CCOCC3)o2)cc1Cl`: the binding response (% of control) is 98.4%.
The result for `O=C(NCCc1c[nH]c2ccc(Cl)cc12)c1ccc([N+](=O)[O-])cc1` reads 112%; that for `Cc1ccc(N(CC(O)CN2CCCC2)S(=O)(=O)c2ccccc2)cc1` (centres undefined), 100%; that for `COc1cc(C(=O)Nc2cc(C(F)(F)F)ccc2-n2cncn2)cc(OC)c1OC`, 98.2%.
As to `COc1cc(/C=C/C(=O)N2c3ccccc3Sc3ccc(C(F)(F)F)cc32)cc(OC)c1OC`, the binding response (% of control) was 97%.
For `CC1(C)C=C2[C@H]3CC[C@@H]4[C@@]5(C)CCC(=O)C(C)(C)[C@@H]5CC[C@@]4(C)[C@]3(C)CC[C@@]2(C(=O)O)CC1`, the binding response (% of control) was 267% [activator] (active).
Regarding `O=c1c(-c2ccc(Cl)cc2)[n+]([O-])c2ccccc2n1OCc1nc2ccccc2[nH]1`, the binding response (% of control) is 108%.
Turning to `CCOc1ccccc1NC(=O)CCN1CCN(S(=O)(=O)c2ccc(OC)cc2)CC1`, the binding response (% of control) is 102%.
Consider `Cc1cc(F)ccc1S(=O)(=O)Nc1ncnc2scc(-c3ccc(F)cc3)c12`, for which the binding response (% of control) is 95.8%.
The result for `Nc1ccc(C(=O)OCC(=O)NC2CCCc3ccccc32)cc1[N+](=O)[O-]` (centres undefined) reads 98.8%; that for `O=C(CSc1cccc[n+]1[O-])c1ccc(-c2ccccc2)cc1`, 104%; that for `CCN(CC(=O)Nc1ccc(Cl)c(S(=O)(=O)N(C)C)c1)Cc1nc2ccccc2c(=O)[nH]1`, 107%.
For `COC(=O)C1=C(Nc2ccc(C)cc2)C=C(C)C(C(=O)OC)C1c1ccc(F)cc1` (centres undefined), the binding response (% of control) is 109%.
The result for `C/C(=N\OCC(=O)Nc1ccc(Br)cc1)c1cccs1` reads 99.8%.
In the case of `C=CCn1c(Cn2nnc3ccccc32)nnc1SCC(=O)N/N=C/c1cc(Br)cc(OC)c1O`, the binding response (% of control) is -35.2% (active).
Turning to `COc1cc(C(=O)Nc2cc(C(F)(F)F)ccc2N2CCOCC2)ccc1O`, the binding response (% of control) was 9.57% (active).
The result for `COc1cc2[nH]c(=S)n(Cc3ccc(F)cc3)c(=O)c2cc1OC` reads 76.9%; that for `CCC(C)(C)NC(=O)C(c1cccc(OC)c1OC)N(CC(C)C)C(=O)CCC(=O)Nc1cc(C)on1` (centres undefined), 105%.
For the compound `CCOC(=O)N1CCN(C(=O)COc2ccc(Cl)cc2C)CC1`, the binding response (% of control) was 97.8%.
Next, `Oc1ccc2ccccc2c1N=Nc1nccs1`: 99.9%; `Nc1c(N(CCO)C(=O)C2CCCCC2)c(=O)[nH]c(=O)n1Cc1ccccc1`: 86.5%.
The result for `COc1ccc(CNC(=O)C2CCC(CNc3c(N4CCOCC4)c(=O)c3=O)CC2)cc1` (centres undefined) reads 104%; that for `Cc1ccc(SCCC(=O)OCC(=O)Nc2ncc(Cl)cc2Cl)cc1`, 106%; that for `COc1cccc(C(=O)NCCSc2ccc(Br)cc2)c1`, 11.1% (active).
With `COC(=O)C(C(=O)Nc1cccc(C)n1)C1CCCCCC1` (centres undefined), the binding response (% of control) is 103%.
On to `COc1cccc(C(=O)NNC(=O)c2ccccc2Br)c1`, for which the binding response (% of control) is 105%.
Next, `COc1ccc2[nH]c(C(=O)Nc3ccccc3Cl)cc2c1`: 97.5%; `O=C(NCc1ccccc1)c1ccc(S(=O)(=O)Nc2cccc(C(F)(F)F)c2)cc1`: 80.9%.
In the case of `O=C(Cc1c[nH]c2ccccc12)OCCOC(=O)Cc1c[nH]c2ccccc12`, the binding response (% of control) is 97.3%.
Next, `CCOc1ccccc1NC(=O)c1cc(S(=O)(=O)N2CCC3(CC2)OCCO3)ccc1F`: 4.15% (active); `CCCn1cc(SCC(N)=O)c2ccccc21`: 85.2%.
The result for `COc1ccc(-c2nn(-c3ccccc3)cc2C(=O)Nc2nccs2)cc1OC` reads 24.6% (active).
The result for `COC(=O)[C@H]1Cc2cnoc2C[C@]1(C)C(=O)O` reads 104%; that for `FC(F)Oc1ccccc1C1CC(c2ccc(Br)s2)Nc2ncnn21` (centres undefined), 215% [activator] (active); that for `CCOC(=O)CSc1nc(C)c(Oc2ccc(Cl)cc2Cl)c(=O)[nH]1`, 101%.
As to `Cc1cccc(CN2CCN(Cc3cnn(-c4ccccc4F)c3)CC2CCO)n1` (centres undefined), the binding response (% of control) was 101%.
The result for `C/C=C/C(=O)OCC(=O)Nc1ccc(F)cc1Cl` reads 104%; that for `C/C(=N/N1CCN(Cc2cccc3ccccc23)CC1)c1cccnc1`, 104%; that for `NC(=O)Cc1ccc2sc(-c3ccccc3)nc2c1`, 23.6% (active).
Next, `CC(=O)c1sc(NC(=O)C2=NN(c3ccccc3)C(=O)CC2)nc1C`: 102%; `CCN(CC)c1ccc(/C=N/NC(=O)c2cnccn2)c(O)c1`: 94.6%.
Regarding `O=c1[nH]c2ccccc2s1`, the binding response (% of control) is 23% (active).
Turning to `CCC(C)N(C(=O)COC(=O)C1C(C(=O)OC)=C(C)NC(C)=C1C(=O)OC)C1CCS(=O)(=O)C1` (centres undefined), the binding response (% of control) was 104%.
As for `Cc1ccc(-n2c(SCC(=O)Nc3ncc(Cl)cc3Cl)nc3ccccc32)cc1`, the binding response (% of control) was 13.7% (active).
As for `CCCc1cc(=S)n2c([nH]c3ccccc32)c1C#N`, the binding response (% of control) is 97.3%.
Take `COc1ccc(NS(=O)(=O)c2ccc(NC(=S)NC(=O)CC(C)C)cc2)cc1`: the binding response (% of control) is 98.4%.
The result for `S=c1[nH]nc(-c2cc(-c3ccccc3)n[nH]2)n1/N=C/c1c2ccccc2cc2ccccc12` reads 97.7%; that for `CC(=O)c1ccc(NC(=S)NC(=O)CC(C)C)cc1`, 21.8% (active).
On to `CN(C)CCNC(=O)/C(=C/c1cccc([N+](=O)[O-])c1)NC(=O)c1ccccc1`, for which the binding response (% of control) is 219% [activator] (active).
In the case of `Cc1ccc(OCCCn2c(=O)oc3ccccc32)cc1`, the binding response (% of control) was 106%.
Consider `COc1ccc(C(=O)C[n+]2ccc(N)c(C)c2C)cc1`, for which the binding response (% of control) was 99.8%.
For the compound `COc1cccc(C2Nc3cccc4cccc(c34)N2)c1`, the binding response (% of control) was 106%.
Next, `Clc1ccc2nc(CSc3ccccc3)cn2c1`: 169%; `O=C(COC(=O)c1ccncc1)c1ccccc1`: 104%; `O=S(=O)(NN=C1CCCCCCC1)c1ccc(Br)cc1`: 106%.
As to `NCCCCCC(=O)N/N=C/c1ccc2nccnc2c1`, the binding response (% of control) is 105%.
On to `CCc1nc(NCCO)c(C#N)c2c1CCCC2`, for which the binding response (% of control) was 92.9%.
For the compound `COc1ccccc1-n1c(-c2cc(-c3ccco3)[nH]n2)n[nH]c1=S`, the binding response (% of control) is -1.14% (active).
In the case of `Cc1ccc(OC(=O)c2c(C)nn(-c3ccccc3)c2C)cc1`, the binding response (% of control) was 96.3%.
The result for `NC(=O)Cc1ccc2c(c1)[nH]c1ccccc12` reads 103%; that for `Cc1ccc(SCC2=NNC(=O)C2)cc1`, 110%; that for `Nc1ccccc1C(=O)NC1CCCCNC1=O` (centres undefined), 95.3%.
For `CN1CCN(S(=O)(=O)c2ccc(N3CCN(S(=O)(=O)c4cccs4)CC3)nc2)CC1`, the binding response (% of control) was 98.8%.
On to `O=[N+]([O-])C(=c1ccc2c(c1)N1C3=C(CCCC3)CC3CCCCC31N=2)[N+](=O)[O-]` (centres undefined), for which the binding response (% of control) was 20.9% (active).
Regarding `Cc1cc(C)cc(N(CC(=O)Nc2c(C)n(C)n(-c3ccccc3)c2=O)S(C)(=O)=O)c1`, the binding response (% of control) is -28.4% (active).
The result for `COc1ccccc1-n1c(=S)[nH]c2c(sc(=S)n2-c2ccc(C)cc2C)c1=O` reads 94.4%.
For `Cc1cccc(C)c1NC(=O)CNC(=O)Cc1ccc(Br)cc1`, the binding response (% of control) is 98.2%.
On to `Cc1cc(OCCN2CCCC2)cc(C(C)C)c1`, for which the binding response (% of control) was 93.3%.
The result for `CNC(=S)NNC(=O)c1cccn(Cc2ccccc2)c1=O` reads 100%; that for `CN1C=CC=C/C1=C1\SC(=S)N(Cc2ccccc2)C1=O`, 100%.
The result for `CCc1ccc(NC(=O)CSc2nc3ccccc3c(=O)n2CCN2CCOCC2)cc1` reads 97.8%; that for `Cc1noc(C)c1S(=O)(=O)Nc1cc(C(F)(F)F)ccc1N1CCOCC1`, 98%; that for `CCCC1C(c2ccccc2)C(C#N)(C#N)C2(C#N)CC1(N)NC2=O` (centres undefined), 178% [activator] (active).
The result for `Cc1cc(NC(=O)COc2ccc(Cl)cc2Cl)n(CCC#N)n1` reads 93.4%.
As for `O=C(CN1CCCCCC1)N1c2ccccc2Sc2ccc(C(F)(F)F)cc21`, the binding response (% of control) was 81.4%.
As to `CC(C)Oc1ccc(CCc2nnc(SCC(=O)O)n2-c2ccccc2)cc1`, the binding response (% of control) is 99.7%.
Regarding `Cc1cc(C)cc(C(=O)N2CCN=C2SCc2ccc([N+](=O)[O-])cc2)c1`, the binding response (% of control) is 96.2%.
Turning to `Cc1cc(C(=O)OCC(=O)Nc2nccs2)c2ccccc2n1`, the binding response (% of control) was 99%.
With `COc1ccccc1C(=O)n1nc(-c2ccccc2)nc1N`, the binding response (% of control) is 102%.
Take `Cc1ccc(C)c(OCC(=O)N2CCN(C(=O)c3ccco3)CC2)c1`: the binding response (% of control) is 24.4% (active).
`O=C(Nc1nc2c(F)cc(F)cc2s1)C1COc2ccccc2O1` (centres undefined): the binding response (% of control) was 99.5%.
The result for `COc1ccc(Cl)cc1C(=O)NNC(=O)c1nc2nc(C)cc(C)n2n1` reads 95.3%.
The result for `Cc1ccc(N2C(=O)C(Cc3ccccc3)NC2=S)cc1` (centres undefined) reads 102%.
On to `Cc1ccc(N2C(=O)C3CC3C2=O)cc1` (centres undefined), for which the binding response (% of control) is 101%.
Take `CC(C)c1nc(CNC(=O)CC2C(=O)NCCN2Cc2ccoc2)cs1` (centres undefined): the binding response (% of control) was 105%.
Next, `CC(=O)N1CC[n+]2c(-c3ccc([N+](=O)[O-])cc3)csc21`: 12.8% (active).
For the compound `COc1ccccc1N(C)S(=O)(=O)c1ccc(C(=O)NC2CCCCCC2)cc1`, the binding response (% of control) was 102%.
As to `C/C(=C/C(=O)N1CCN(C)CC1)C(=O)O`, the binding response (% of control) was 234% [activator] (active).
